Screens from PubChem BioAssay.
Only some compounds are listed: those with a hit (about 3% of all), similar ones and a draw of the others.
PP5 inh = blocks human protein phosphatase 5 activity | P53041 | purified PP5c, OMFP substrate fluorescence | inhibition, % at 6.7 µM | 320,000 tested, 0.18% active | AID 1987;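 active means inhibition above the campaign's mean inhibition across all tested compounds plus 3 SD, cut at about 9.5% in these data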;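 further: 0% = DMSO only and 100% = 100 µM cantharidin control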
Target sequence (P53041 whole entry, looked up): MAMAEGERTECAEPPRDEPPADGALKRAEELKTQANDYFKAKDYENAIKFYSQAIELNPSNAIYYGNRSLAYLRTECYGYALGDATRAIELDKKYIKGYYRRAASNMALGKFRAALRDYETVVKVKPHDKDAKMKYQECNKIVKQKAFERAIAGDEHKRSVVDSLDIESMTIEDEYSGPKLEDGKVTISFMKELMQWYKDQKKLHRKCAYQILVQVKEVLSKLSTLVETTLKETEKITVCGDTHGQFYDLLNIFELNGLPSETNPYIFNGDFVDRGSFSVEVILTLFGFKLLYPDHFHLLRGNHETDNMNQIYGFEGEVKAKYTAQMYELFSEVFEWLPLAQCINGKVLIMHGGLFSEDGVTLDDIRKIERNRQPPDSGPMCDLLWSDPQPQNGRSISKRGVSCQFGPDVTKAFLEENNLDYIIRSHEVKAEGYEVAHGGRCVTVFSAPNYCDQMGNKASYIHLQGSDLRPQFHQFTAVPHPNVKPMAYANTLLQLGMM
pPAFAH inh = pPAFAH (human) enzyme inhibition. Q13093. recombinant pPAFAH, FP-rhodamine probe fluorescence polarization. inhibition, % at 3.39 µM. 330,000 tested, 1.5% active;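 active means inhibition above the mean inhibition across the screen plus 3 SD, cut at about 25% in these data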;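 further: inhibitors block binding of the rhodamine activity-based probe so polarization drops; 0% = enzyme with DMSO and 100% = wells lacking pPAFAH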
PAFAH1B3 FP inh = inhibitors of human PAFAH1B3 | 340,000 tested, 0.28% active | inhibition, % at 3.39 µM | Q15102 | recombinant PAFAH1B3, FP-rhodamine probe, fluorescence polarization;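 active means inhibition above the screen-wide average of all tested compounds plus 3 SD, cut at about 25% in these data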;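 further: 0% = enzyme with DMSO only and 100% = wells lacking PAFAH1B3 protein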
PAFAH2 inh = inhibitors of human PAFAH2; Q99487; recombinant PAFAH2, FP-rhodamine activity probe, fluorescence polarization; inhibition, % at 3.39 µM; 340,000 tested, 0.99% active;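 active means inhibition above the mean over all tested compounds plus 3 SD, cut at about 30% in these data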;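 further: inhibitors block probe labeling of enzyme so polarization drops; 0% = enzyme with DMSO and 100% = wells lacking PAFAH2 protein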
PAFAH1B2 FP inh = inhibitors of human PAFAH1B2; recombinant PAFAH1B2, FP-rhodamine activity probe, fluorescence polarization; inhibition, % at 3.39 µM; 340,000 tested, 1.2% active;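 active means inhibition above the mean of all tested compounds plus 3 SD, cut at about 24% in these data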;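 further: 0% = enzyme with DMSO and 100% = wells lacking PAFAH1B2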
Fh CTSL1 inh = cathepsin L1 inhibition, PFM18AAP counter-screen; recombinant F. hepatica cathepsin L1, Z-Leu-Arg-MCA fluorescence; inhibition, % at 5.96 µM; 300,000 tested, 0.49% active; AID 1906;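 active means inhibition above the mean of all tested compounds plus 3 SD, set per screening campaign, cut at about 17% in these data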;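 further: 0% = plate median of test compound wells and 100% = 1 µM Z-Phe-Ala-diazomethylketone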
Starred values were filed as active, the others as inactive; · = not tested or not shown.

SMILES | PP5 inh | pPAFAH inh | PAFAH1B3 FP inh | PAFAH2 inh | PAFAH1B2 FP inh | Fh CTSL1 inh
COc1ccc(N=CC2=C(Nc3ccc(OC)cc3)c3c(C)nn(-c4ccccn4)c3CC2)cc1 | -4 | 54* | · | · | · | 7
COc1ccc([C@H]2CC(=O)C=C(c3cccc4c3Oc3ccccc3S4)C2)cc1OC | 1 | 2 | 7 | 6 | 7 | ·
CCCC1=Nc2cc(C(=O)N3CCC(C(=O)OCC)CC3)ccc2Sc2ccccc21 | 5 | 11 | -3 | 8 | 7 | 0
Cc1cccc(C(=O)OCC(=O)Nc2ccc3c(c2)OCCO3)c1O | 2 | 0 | -2 | 4 | 3 | ·
O=C(Nc1ccccc1C(=O)NCCCN1CCOCC1)c1cccc([N+](=O)[O-])c1 | -8 | -4 | 10 | -3 | 3 | 18*
COc1ccc(F)cc1S(=O)(=O)Nc1cc2c3c(c1)CCN3C(=O)CC2 | 0 | 3 | 3 | 8 | 3 | -2
Cc1nnc(NC(=O)C23CC4CC(C)(CC(C)(C4)C2)C3)s1 | 3 | 0 | 1 | -1 | 26* | -1
Cc1cc(C)c(S(=O)(=O)NCCCn2ccnc2)cc1C | 1 | 4 | 12 | 2 | 2 | 1
Cc1ccc2nc(-c3ccccc3)cc(C(=O)N3CCN(S(=O)(=O)c4c(C)noc4C)CC3)c2c1 | 6 | -6 | 5 | 2 | 3 | ·
Cc1cccc(Nc2nc(NCc3ccco3)c3ccccc3n2)c1 | 10* | 3 | 10 | -8 | 2 | 0
Cc1ccc([C@@H]2[C@@H]3C(=O)N(C)C(=O)[C@@H]3[C@]3(C)C(=O)N(Cc4ccc(-c5ccccc5)cc4)CC(=O)N23)o1 | 0 | 7 | -4 | -4 | -1 | -4
Cc1ccc2c(c1)N(S(=O)(=O)c1ccc3c(c1)NC(=O)CC(=O)N3)CCO2 | 3 | -7 | -1 | 22 | 8 | -3
CCOC(=O)c1cccc(C2=CC(=O)C[C@H](c3ccc(OC)c(OC)c3)C2)c1 | 2 | 1 | 2 | 8 | 6 | ·
CC(C)OCCCNC(=O)c1ccc(CS(=O)(=O)Cc2ccccc2F)o1 | 5 | 4 | 11 | -7 | 0 | -5
O=C(O)CC1c2ccccc2CCN1S(=O)(=O)c1ccc(F)cc1 (configuration not stated) | 0 | 4 | 1 | -6 | 31* | -2
COc1cccc(OC)c1C(=O)NC(=S)N1CCCCC1c1cccnc1 (configuration not stated) | 0 | 5 | 0 | 1 | -2 | 0
CCc1ccc(N2C(=O)C(Cl)=C(N3CCOCC3)C2=O)cc1 | -8 | 1 | -2 | 6 | 2 | 32*
Cc1cnc(SCc2ccc(Cl)cc2Cl)[nH]c1=O | 1 | 6 | 11 | 5 | 27* | -2
COc1ccc(-n2nnnc2SC(C)C(N)=O)cc1 (configuration not stated) | -2 | -7 | 0 | -3 | -3 | 4
CC(C)(C)c1sc(N)nc1-c1ccccc1 | 2 | 9 | 4 | -9 | 27* | -1
Cc1ccc(/C=C/C(=O)NC2CCCCCCC2)o1 | 1 | 3 | 6 | 8 | 3 | 74*
CCOC(=O)c1ccc(N2CCN(c3ccccc3F)CC2)c(NC(=O)Nc2cccc(OC)c2)c1 | 6 | 26* | -22 | -10 | -8 | -3
S=c1[nH]nc(COc2ccccc2)n1/N=C/c1ccccc1Br | 5 | 13 | 9 | 11 | 9 | 0
CSc1nc(N(CCO)CCO)c2sc3nc(-c4ccco4)c4c(c3c2n1)CCC4 | · | · | 15 | 31* | 6 | ·
Cc1cccc(N2CCN(C(=O)Cc3ccccc3[N+](=O)[O-])CC2)c1C | 1 | 5 | -1 | -2 | -8 | 5
SMILES | PP5 inh | pPAFAH inh | PAFAH1B3 FP inh | PAFAH2 inh | PAFAH1B2 FP inh | Fh CTSL1 inh
O=Cc1ccc(-c2cccc(C(=O)O)c2)o1 | 3 | 3 | 8 | 6 | 3 | 2
Cc1ccc2nc(NC(=O)c3ccc(OCC4CCCO4)cc3)sc2c1 (configuration not stated) | 5 | 27* | 1 | -8 | -5 | 2
CCOC(=O)C1=C(c2ccccc2)N=c2s/c(=C\c3ccco3)c(=O)n2C1c1cccs1 (configuration not stated) | 1 | 29* | 8 | 3 | 8 | -3
O=C(O)CC(NS(=O)(=O)c1ccc(Br)cc1)c1ccco1 (configuration not stated) | 1 | 0 | 1 | 7 | 28* | 0
O=C(COC(=O)c1cc(=O)[nH]c2ccccc12)NC1CCCCC1 | · | -3 | 8 | 13 | 2 | ·
COc1ccc(-c2noc(CCC(=O)N3CCN(c4ccccc4Br)CC3)n2)cc1 | · | 1 | 8 | -2 | -6 | ·
Cc1ccc(-c2nc(Nc3ccc(O)cc3)c3ccccc3n2)cc1 | 9 | 26* | 22 | -2 | 2 | -10
CCN(CC(=O)Nc1ccccc1OC)C(=O)c1cc(S(=O)(=O)N2CCCCCC2)ccc1OC | -1 | 2 | 7 | 6 | 6 | -2
CC(=O)Nc1ccc(C(=O)OCC(=O)c2ccc(C)c([N+](=O)[O-])c2)cc1 | 3 | -8 | 4 | 33* | -2 | -5
CC1(O)C(=O)C=C2C=C(c3ccsc3)OC=C2C1=O (configuration not stated) | 0 | 42* | · | · | · | 1
COc1ccc(OC)c(NC(=O)CSc2nnc(CNC(=O)COc3ccc(Cl)cc3)o2)c1 | 2 | 1 | -2 | -1 | 28* | -5
N#Cc1c(N)nc2c(c1N)CC(=O)N2c1ccc(Cl)cc1 | 2 | 8 | 19 | 3 | 24* | -1
O=C(Cn1ncc2c1-c1ccccc1OC2)N(Cc1ccco1)C1CCCCC1 | 1 | -6 | 5 | -2 | 10 | 62*
Cc1ccc(C(=O)C(c2ccccc2)N2Cc3ccccc3C2=N)cc1 (configuration not stated) | -6 | 9 | 10 | 4 | 5 | -9
CN(C)S(=O)(=O)c1ccc(N2CCCC2)c(C(=O)NCC2CCCCC2)c1 | -2 | 28* | 5 | 0 | 3 | -4
CCc1cc2c(CN(C)Cc3ccccc3F)cc(=O)oc2cc1O | 2 | 0 | 4 | -5 | 28* | 6
Cc1nn(-c2ccccc2)c(Cl)c1/C=C1\SC(=S)N(CCCCCC(=O)O)C1=O | 1 | 28* | 12 | 7 | 3 | 7
COC(=O)CCCC1=CC2=CC(=O)C(C)(OC(=O)c3ccco3)C(=O)C2=CO1 (configuration not stated) | 2 | 47* | · | · | · | -4
COc1ccc(NS(=O)(=O)c2cccc(C(=O)NNC(=O)c3cc(S(N)(=O)=O)ccc3OC)c2)cc1 | 0 | 25* | -3 | 0 | -1 | 7
Cc1ccc2c(c1)C(O)(CC(=O)/C=C/C=C/c1ccccc1)C(=O)N2 (configuration not stated) | -2 | 0 | -6 | 5 | 0 | 21*
NC(=O)COC(=O)c1cccc(S(=O)(=O)N2CCN(c3ccccc3)CC2)c1 | 1 | 2 | 7 | 1 | 8 | 4
O=C(O)c1cccc(Cn2c(Cl)c(/C=N/Nc3ccccc3)sc2=O)c1 | 2 | 27* | 10 | 13 | -1 | 2
Cc1ccc(CNC(=O)CN(C)C2=NS(=O)(=O)c3ccccc32)cc1 | 0 | 1 | -1 | -4 | -5 | ·
O=C(CSc1ccccc1)N(c1ccc(Br)cc1)c1nccs1 | 6 | 3 | 12 | 11 | 8 | 3
